PubChem BioAssay (NCI)
Compounds without any hit were thinned out: in the full panel of roughly 83,000, 20% have a hit.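 Single-concentration screen, 48 h exposure, 96-well plates. Endpoint: percent growth. Below 10 = active.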

Legend:
Assay in all cases: NCI-60 one-dose screen, 48 h (100 = growth as untreated, 0 = no growth, -100 = all killed)
Settings in all cases: 10 µM unless noted
NCI-H23 lung = tested on: NCI-H23 lung
NCI-H226 lung = tested on: NCI-H226 lung
NCI-H322M lung = tested on: NCI-H322M lung
HOP-62 NSCLC = tested on: HOP-62 NSCLC
HOP-92 NSCLC = tested on: HOP-92 NSCLC
NCI-H522 lung = tested on: NCI-H522 lung
A549/ATCC NSCLC = tested on: A549/ATCC NSCLC
786-0 renal = tested on: 786-0 renal
COLO 205 colon = tested on: COLO 205 colon
DU-145 prostate = tested on: DU-145 prostate
K-562 leukemia = tested on: K-562 leukemia
MALME-3M melanoma = tested on: MALME-3M melanoma
MDA-MB-231 breast = tested on: MDA-MB-231 breast
RXF 393 renal = tested on: RXF 393 renal
SF-268 CNS = tested on: SF-268 CNS
SF-295 CNS = tested on: SF-295 CNS
SF-539 CNS = tested on: SF-539 CNS
UACC-257 melanoma = tested on: UACC-257 melanoma
M14 melanoma = tested on: M14 melanoma
NCI-H460 lung = tested on: NCI-H460 lung

Measured: growth

O=C1O[C@@H](c2ccccc2Cl)[C@@H]2c3cc4c(cc3CCN12)OCO4
inactive: NCI-H23 lung 103% | NCI-H226 lung 93.7% | NCI-H322M lung 89.3% | HOP-62 NSCLC 96.2% | HOP-92 NSCLC 92.5% | NCI-H522 lung 81.9% | A549/ATCC NSCLC 86.3% | 786-0 renal 97.9% | COLO 205 colon 110% | DU-145 prostate 105% | K-562 leukemia 87.5% | MALME-3M melanoma 101% | MDA-MB-231 breast 97.2% | RXF 393 renal 111% | SF-268 CNS 93.2% | SF-295 CNS 102% | SF-539 CNS 107% | UACC-257 melanoma 90.7% | M14 melanoma 105%

CC1(C)N=C(N)N=C(N)N1c1ccc(S(=O)(=O)Nc2nccs2)cc1
inactive: NCI-H23 lung 101% | NCI-H226 lung 101% | NCI-H322M lung 104% | HOP-62 NSCLC 95.8% | NCI-H460 lung 104% | HOP-92 NSCLC 87.2% | A549/ATCC NSCLC 96.1% | 786-0 renal 99.5% | COLO 205 colon 105% | DU-145 prostate 103% | K-562 leukemia 98.9% | MALME-3M melanoma 99.3% | MDA-MB-231 breast 103% | RXF 393 renal 105% | SF-268 CNS 94.3% | SF-295 CNS 101% | SF-539 CNS 95.1% | UACC-257 melanoma 98.5% | M14 melanoma 99.6%

C=C[C@@]1(C)CC(=O)[C@@H](C(C)(C)c2cn(C)c3ccc(Br)cc23)C[C@@H]1O[Si](C)(C)C(C)(C)C
inactive: NCI-H23 lung 98.3% | NCI-H226 lung 83.9% | NCI-H322M lung 101% | HOP-62 NSCLC 111% | HOP-92 NSCLC 83.6% | NCI-H522 lung 94.4% | A549/ATCC NSCLC 102% | 786-0 renal 97.4% | COLO 205 colon 104% | DU-145 prostate 95.4% | K-562 leukemia 104% | MALME-3M melanoma 92.2% | MDA-MB-231 breast 96.6% | RXF 393 renal 108% | SF-268 CNS 96.5% | SF-295 CNS 103% | SF-539 CNS 97.3% | UACC-257 melanoma 103% | M14 melanoma 91.7%

Nc1ncccc1O
inactive: NCI-H23 lung 78% | NCI-H226 lung 94.1% | NCI-H322M lung 98.8% | HOP-62 NSCLC 99.5% | NCI-H460 lung 49.3% | HOP-92 NSCLC 105% | A549/ATCC NSCLC 77.9% | 786-0 renal 111% | COLO 205 colon 92.6% | DU-145 prostate 22.8% | K-562 leukemia 67.6% | MALME-3M melanoma 131% | MDA-MB-231 breast 117% | RXF 393 renal 76.1% | SF-268 CNS 96% | SF-295 CNS 82.4% | SF-539 CNS 106% | UACC-257 melanoma 91.3% | M14 melanoma 102%
